eIF4H FP inh: inhibitors of RNA binding by human eIF4H; eIF4H fluorescence polarization binding assay; inhibition, % at 35 µM; actives 0.94% (n = 290,000); AID 2012;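 further: calls also rest on retests at 20 µM and on dose response follow-up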
PERK inhibitor: human PERK inhibition, primary cell-based screen. actives 0.17% (n = 220,000). inhibition, % at 5.6 µM. CHO PERK-DD fusion, SEAP luminescence translation reporter. AID 1416. Q9NZJ5;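 active means inhibition above the mean inhibition of all tested compounds plus 3 SD, set separately per screening campaign, cut at about 2.9% in these data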;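 further: PERK kinase domain activated by AP20187 dimerizer at 100 nM; 0% = DMSO with dimerizer and 100% = rapamycin at 8.4 µM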
Target sequence (Q9NZJ5 whole entry, looked up, the tested form may be a part): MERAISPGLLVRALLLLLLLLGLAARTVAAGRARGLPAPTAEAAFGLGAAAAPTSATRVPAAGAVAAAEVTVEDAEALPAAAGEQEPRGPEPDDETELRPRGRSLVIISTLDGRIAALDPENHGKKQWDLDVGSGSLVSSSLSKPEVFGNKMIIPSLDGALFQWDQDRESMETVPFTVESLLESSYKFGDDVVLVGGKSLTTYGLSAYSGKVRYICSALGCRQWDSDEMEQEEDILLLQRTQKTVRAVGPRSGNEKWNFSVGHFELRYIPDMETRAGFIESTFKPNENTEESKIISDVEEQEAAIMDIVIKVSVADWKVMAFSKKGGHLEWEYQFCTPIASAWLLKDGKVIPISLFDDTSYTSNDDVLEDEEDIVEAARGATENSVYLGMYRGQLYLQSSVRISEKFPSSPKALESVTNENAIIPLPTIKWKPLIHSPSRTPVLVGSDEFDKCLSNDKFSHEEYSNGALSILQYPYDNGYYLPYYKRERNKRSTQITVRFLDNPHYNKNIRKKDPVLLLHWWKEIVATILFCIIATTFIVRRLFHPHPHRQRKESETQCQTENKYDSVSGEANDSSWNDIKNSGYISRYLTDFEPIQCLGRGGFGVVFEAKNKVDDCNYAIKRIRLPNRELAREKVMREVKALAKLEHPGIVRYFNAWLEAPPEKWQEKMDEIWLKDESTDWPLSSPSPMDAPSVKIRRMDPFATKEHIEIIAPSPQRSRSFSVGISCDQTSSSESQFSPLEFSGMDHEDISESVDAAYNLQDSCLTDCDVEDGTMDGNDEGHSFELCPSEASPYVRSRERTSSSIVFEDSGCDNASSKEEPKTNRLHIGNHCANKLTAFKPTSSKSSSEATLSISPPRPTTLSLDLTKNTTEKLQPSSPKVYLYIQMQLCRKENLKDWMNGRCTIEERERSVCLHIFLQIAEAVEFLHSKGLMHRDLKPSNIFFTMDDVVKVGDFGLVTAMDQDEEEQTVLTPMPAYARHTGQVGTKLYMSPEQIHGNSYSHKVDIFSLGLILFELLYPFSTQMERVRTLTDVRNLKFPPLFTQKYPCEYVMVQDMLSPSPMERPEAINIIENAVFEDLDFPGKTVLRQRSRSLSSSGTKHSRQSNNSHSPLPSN
eIF4E-4G inh: inhibitors of eIF4E and eIF4G interaction in translation initiation; inhibition, % at 21.7 µM; actives 0.37% (n = 220,000); TR-FRET eIF4E-eIF4GI(517-606) binding, 2 h; P63073+Q04637; AID 782;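 active means inhibition above about 30%, limit read from the data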;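 further: 0% = full FRET control wells and 100% = background wells lacking eIF4GI fragment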
PABP1 MLLE inh: blocks PAM2 peptide binding to the PABP1 MLLE domain | P11940 | GST-MLLE / FITC-PAM2 fluorescence polarization | inhibition, % at 20 µM | actives 0.36% (n = 360,000) | AID 588489; in the data active means inhibition above about 35%, passing the limit was not always enough;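 further: plate controls were DMSO wells with GST-MLLE for no effect and wells lacking GST-MLLE protein for full effect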
PABP polyA inh: blocks human PABP binding to poly(A) RNA; P11940; fluorescence polarization; inhibition, % at 35 µM; actives 1% (n = 290,000); AID 2014;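 further: calls also rest on retests at 20 µM and on dose response follow-up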
Numbers without * were called inactive; i = inactive; ? = inconclusive; . = not tested or not shown; + = active, no number; [ ] = remark or other dose. Hits are enriched below; roughly 1.6% of the tested compounds scored in any of these assays. Unless noted, how the calls were made is not given here.

SMILES | eIF4H FP inh | PERK inhibitor | eIF4E-4G inh | PABP1 MLLE inh | PABP polyA inh
CC(/C=C1\SC(=S)N(CC(=O)O)C1=O)=C\c1ccccc1 | 1 | 2 | -4 | 11 | 13
COc1ccc(OC(=O)CN2C(=O)C3C4CCC(C4)C3C2=O)cc1 (stereo not drawn) | 64 | 0 | 6 | -3 | +
CCOC(CCc1c(C)nc(NC(C)=O)[nH]c1=O)OCC | -6 | 3.1* | 4 | 5 | -4
NN1C(=O)/C(=C\c2ccco2)SC1=S | 106* | 1 | 0 | 19 | 91*
O=C(N/N=C/c1cccc(F)c1)c1cc(-c2ccco2)nc2ccccc12 | 84* | 0 | 20 | -18 | 54*
O=C(NCCN1CCOCC1)C1CC(=O)N(c2cccc(C(F)(F)F)c2)C1 (stereo not drawn) | . | . | . | -2 | .
CCCCN(C=O)c1c(CC)nc2ccc(C(=O)Nc3cc(-c4ccccc4)ccc3OC)cn12 | . | . | . | -7 | .
Cc1ccc(S(=O)(=O)N2CCCCC2)cc1NC(=O)c1cnccn1 | . | . | . | -2 | .
Cc1ccc(NC(=S)N/N=C2/CCCCc3ccccc32)cc1 | 18 | 0 | -8 | 42* | 6
COc1ccc2c(c1)CC/C(=C/c1ccco1)C2=O | ? | 1 | 3 | -9 | +
COc1ccc(OC(=O)c2cccc(S(=O)(=O)N3CC(C)OC(C)C3)c2)cc1 (stereo not drawn) | . | . | . | -16 | .
O=c1cccccc1NN=C1CCCCC1 | 82* | 1 | -4 | -16 | 62*
Nc1c(C(=O)NCc2ccco2)sc2nc3c(cc12)C(=O)CCC3 | 89* | 0 | 32*[fluorescence artefact?] | 14 | 76*
COc1cc(C(=O)NCc2ccc(C(=O)NCC(OC)OC)cc2)cc(OC)c1OC | -10 | 1 | 63* | -4 | -4
Cc1ccc(N2NC(=O)/C(=C/c3ccc(-c4ccc(Cl)c(C(=O)O)c4)o3)C2=O)cc1 | 46 | 0 | 11 | 1 | 31
CCCN1CCC(=NNC(=O)c2ccc(Br)o2)CC1 | 2 | 0 | 39* | 9 | -9
CCCCc1c(O)nc(SCC(=O)Nc2ccc(OC)cc2)n(-c2ccc(C)c(C)c2)c1=O | . | . | . | 33 | .
COc1ccc(-n2ccnc(SCC(=O)NC3CCCC3)c2=O)cc1 | -1 | . | . | 41* | 10
COc1ccc(NCC(=O)Nc2c(C)cccc2C)cc1S(=O)(=O)N1CCOCC1 | . | . | . | 11 | .
CC1CCN(C(=O)CN2C(=O)C(=O)N(C(C)C)C2=O)c2ccccc2S1 (stereo not drawn) | . | . | . | -11 | .
Cc1cc(C)c(NC(=O)NC(=O)C(Cl)(Cl)Cl)c(C)c1 | 2 | 3.5* | 4 | -12 | 13
CCOc1ccc2noc3c2c1C(=O)c1ccccc1-3 | 45 | 0 | -9 | i | 16
Cc1ccc(N(C)S(=O)(=O)c2cccc(C(=O)NCC(c3ccco3)N3CCCC3)c2)cc1 (stereo not drawn) | . | . | . | 4 | .
CC1OC2(C)OC(=N)C1(C#N)C(C#N)(C#N)C2c1ccccc1 (stereo not drawn) | ? | 0 | 1 | 17 | -8
CCOc1ccc(NC(=O)C2CCC(C)(C(=O)O)C2(C)C)cc1 (stereo not drawn) | 130* | 0 | 0 | -5 | ?
SMILES | eIF4H FP inh | PERK inhibitor | eIF4E-4G inh | PABP1 MLLE inh | PABP polyA inh
O=C1NC(=O)c2cc(Br)cc3cccc1c23 | 9 | 2 | -2 | 2 | 4
c1ccc(-c2nnc(-c3ccco3)o2)cc1 | -6 | 1 | -3 | 7 | 0
Cc1cc(=O)n2[nH]c(-c3ccsc3-n3c(C)ccc3C)cc2n1 | 75* | 1 | 7 | -54 | 81*
COc1ccc(S(=O)(=O)NCc2ccccc2)cc1 | -11 | 1 | 9 | 1 | 4
CN(C)S(=O)(=O)c1ccc(N2CCCC2)c(C(=O)Nc2nc3ccccc3s2)c1 | -2 | -1 | 2 | -11 | 62
Cc1ccccc1NC(=O)CC1C(=O)Nc2ccccc2N1CC(=O)N(C)C1CCS(=O)(=O)C1 (stereo not drawn) | . | . | . | -3 | .
Cc1nc(NCc2ccco2)c2c3c(sc2n1)CCC3 | 3 | 0 | 2 | -5 | 10
O=C(NC(=S)Nc1ccc(C(=O)N2CCOCC2)cc1)c1ccc([N+](=O)[O-])cc1 | 0 | 0 | 9 | 44* | -8
Cc1ccc(NC(=O)c2cc(-c3ccco3)nc3ccccc23)cc1S(=O)(=O)N1CCOCC1 | 66* | -1 | 9 | -5 | 1.2*
